Compound activity as filed in PubChem BioAssay.
PfM18AAP inh-1: blocks P. falciparum M18 aspartyl aminopeptidase | recombinant PfM18AAP, H-Glu-NHMec fluorogenic cleavage | 1.2% of 290,000 active | AID 1822 | inhibition, % at 7.35 µM;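 active = inhibition above the campaign mean inhibition over all tested compounds plus 3 SD, cut at about 28% in these data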;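 also: 0% = plate median of test compound wells and 100% = 2 mM ZnCl2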
Calb FLC: affects C. albicans growth with fluconazole; 0.57% of 300,000 active; growth inhibition, % (test concentration not listed); AID 1979; C. albicans CaCi-2 (fluconazole-resistant clinical isolate) + fluconazole, Alamar Blue growth, 48 h;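 active = growth inhibition above about 58% in most replicates, limit read from the data, passing the limit was not always enough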;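 also: all wells also contain fluconazole at 8 µg/ml as a sub-toxic cotreatment; 0% = median of DMSO wells and 100% = median of geldanamycin control wells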
Rin1 Abl inh: blocks binding of human Rin1 to Abl. P00519+Q13671. inhibition, % at 7.35 µM. 0.4% of 360,000 active. TR-FRET Rin1/Abl binding, biochemical. AID 588664; in the data active = inhibition above about 5%, passing the limit was not always enough
CTSL1 counter-1: counter-screen for PFM18AAP inhibitors: inhibitors of F. hepatica cathepsin L1; recombinant F. hepatica cathepsin L1, Z-Leu-Arg-MCA fluorescence; inhibition, % at 5.96 µM; 0.49% of 300,000 active; AID 1906;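 active = inhibition above the mean of all tested compounds plus 3 SD, set per screening campaign, cut at about 17% in these data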;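 also: 0% = plate median of test compound wells and 100% = 1 µM Z-Phe-Ala-diazomethylketone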
PfM18AAP inh-2: PfM18AAP inhibition, confirmation | shares compounds with PfM18AAP inh-1 | recombinant PfM18AAP, H-Glu-NHMec fluorogenic cleavage | inhibition, % at 7.35 µM | 28% of 2,400 active | AID 2170;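 active = mean inhibition over replicate wells above the hit cutoff set for the earlier primary screen, cut at about 29% in these data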;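 also: 0% = median of test compound wells and 100% = 2 mM ZnCl2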
CTSL1 counter-2: counter-screen for PFM18AAP inhibitors: confirmation of human cathepsin L inhibitors; shares compounds with PfM18AAP inh-1; purified cathepsin L1, Z-Leu-Arg-MCA fluorescence; inhibition, % at 5.96 µM; 2,400 tested, under 10 active;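 active = average inhibition across replicates above the hit cutoff set in the earlier primary screen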;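 also: 0% = median of test compound wells and 100% = Z-Phe-Ala-diazomethylketone 1 µM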
Target sequence (P07711 whole entry, looked up): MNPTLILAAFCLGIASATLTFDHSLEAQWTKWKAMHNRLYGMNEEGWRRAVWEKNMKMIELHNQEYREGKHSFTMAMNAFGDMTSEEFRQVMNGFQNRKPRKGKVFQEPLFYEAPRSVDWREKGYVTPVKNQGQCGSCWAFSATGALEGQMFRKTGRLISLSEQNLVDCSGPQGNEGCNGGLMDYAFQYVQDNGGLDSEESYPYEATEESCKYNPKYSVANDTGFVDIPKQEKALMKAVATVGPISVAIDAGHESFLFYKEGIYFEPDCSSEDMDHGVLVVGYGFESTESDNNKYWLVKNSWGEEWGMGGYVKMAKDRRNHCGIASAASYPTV
An asterisk follows results filed as active; · = not tested or not shown. This is a sample that favours compounds with a hit; in the whole collection about 2.1% have one here.

SMILES	PfM18AAP inh-1	Calb FLC	Rin1 Abl inh	CTSL1 counter-1	PfM18AAP inh-2	CTSL1 counter-2
Cc1ccccc1-n1c(-c2ccncc2)n[nH]c1=S	·	1	2	1	·	·
CC1(C)CC(=O)C=C(c2cn[nH]n2)C1	·	·	-1	·	·	·
O=C1c2cccc3cccc(c23)C(=O)N1CC1CCN(CC(O)COc2ccc3ccccc3c2)CC1 (centres undefined)	·	-5	-13	6	·	·
O=C(Nc1ccc(F)cc1)OCCOc1ccc([N+](=O)[O-])cc1	3	-5	0	4	·	·
CCCCCC(=O)Nc1sc(C)c(C)c1C#N	4	11	-4	-2	·	·
CN1C(=O)c2c(sc3c2CCCC3)NC1c1ccccc1O (centres undefined)	34*	-1	·	-2	-24	-1
CCc1ccc(O)c(N=Cc2ccccc2O)c1	24	-26	3	3	·	·
CCc1ccc(-c2cc(C(=O)Nn3cnnc3)c3ccccc3n2)cc1	43*	-4	-2	-2	46*	-1
O=C1CCCC/C1=C\Nc1ccc(C(=O)O)c(O)c1	33*	-27	-2	1	-19	2
CCN(CC)c1ccc(N=Cc2cc(Br)ccc2O)cc1	37*	-5	6	-5	-18	-5
Cc1ccc(-n2c(-c3ccco3)n[nH]c2=S)cc1	32*	5	-2	3	-5	-5
OC[C@H]1O[C@@H](n2cnc3c(Nc4ccccc4)ncnc32)[C@H](O)[C@@H]1O	-1	·	-1	-3	·	·
COc1ccc(C(C)=O)cc1CSc1nc2ccccc2c(=O)n1-c1ccccc1C	43*	9	-3	-3	-62	2
COc1cc(C2C(C(=O)c3ccc(C)o3)=C(O)C(=O)N2c2cc(C)on2)cc(OC)c1OC (centres undefined)	·	4	-1	0	·	·
Nc1cc(=O)[nH]c(SCC(=O)Nc2ncc(C(F)(F)F)cc2Cl)n1	7	35	2	-3	·	·
CCOC(=O)C1CCCN(C(=O)c2cn(CC)c(=O)c3cc(OC)c(OC)cc23)C1 (centres undefined)	-12	-13	-3	-3	·	·
Cc1ccc(Nc2nc(-c3ccc(O)c(O)c3)cs2)nc1	63*	35	·	·	43*	2
COc1ccc2c(c1)c(C(=O)N/N=C/c1ccc(O)c(O)c1)c(C)n2C	51*	-29	2	-3	40*	2
COc1ccc(/C=C(\NC(=O)c2ccccc2)C(=O)N2CCN(C)CC2)cc1OC	-1	3	0	1	·	·
Cn1c(C(=O)O)cnc1Sc1ncc(C(F)(F)F)cc1Cl	2	-12	-1	-2	·	·
O=C(NCCc1ccc(O)c(O)c1)C1COc2ccccc2O1 (centres undefined)	80*	0	1	4	62*	1
Cc1ccc(S(=O)(=O)C(NC(=O)c2ccccc2)=C(Cl)Cl)cc1	5	7	-1	6	·	·
O=C(COc1ccc(Cl)cc1Cl)NN1C(=O)C2C3C=CC([C@@H]2C1=O)C31CC1 (some centres undefined)	0	10	1	-7	·	·
COc1cccc(/C=N/Nc2nn3cnnc3c3ccccc23)c1	40*	0	-4	0	-46	5
CCN(C(=O)c1cnc(OC)cc1C(F)(F)F)c1ccc(Cl)cc1Cl	4	-5	-2	-1	·	·
SMILES	PfM18AAP inh-1	Calb FLC	Rin1 Abl inh	CTSL1 counter-1	PfM18AAP inh-2	CTSL1 counter-2
C/C(=N\NC(=O)c1cc(O)ccc1O)c1cccc(NC(=O)c2ccc(Cl)cc2)c1	36*	-5	1	-1	-50	-7
Cc1ccsc1-c1n[nH]c(=S)n1CC(C)C	34*	7	2	3	-13	5
CCCCCSc1nc(O)cc(=O)[nH]1	-16	-2	1	0	·	·
CCOCCCN(C(=O)c1snc(C(N)=O)c1N)C(C(=O)NC(C)(C)C)c1ccc(Cl)cc1 (centres undefined)	5	1	1	2	·	·
Cn1c(=O)c2[nH]c(C(O)c3ccc(Cl)cc3)nc2n(C)c1=O (centres undefined)	·	·	-1	·	·	·
CCC(C)(C(=O)NC1CCCCC1)N(CC1CCCO1)C(=O)CNC(=O)c1ccccc1 (centres undefined)	35*	-2	1	-4	-56	-2
CC1=CN(S(=O)(=O)c2ccc(C)cc2)C[C@@H]2c3ccccc3N(S(=O)(=O)c3ccc(C)cc3)[C@H]12	·	·	-1	·	·	·
CC(=O)c1sc(NC(=O)CCS(=O)(=O)c2ccc(F)cc2)nc1C	·	·	-2	·	·	·
